Bioassay records (PubChem)
An excerpt weighted towards active compounds, which were near 6% of everything screened.
PLK1 PBD inh = PLK1 (human) polo-box domain binding inhibition; Plk1 PBD binding of FITC phosphopeptide, fluorescence polarization; P53350; 2.8% of 360,000 active; Potency, µM, inactives show max response, negative = inhibition, actives largely listed as inhibitors; note: series mostly up to about 57 µM; nearly all actives have a fitted effect of over 65% in size
Tau fibril ThT = inhibitors of human tau fibril formation, thioflavin T binding. P10636. recombinant tau K18 P301L, heparin-induced fibrillization, ThT fluorescence. Potency, µM (doses to about 57.4 µM), without a hit: at the highest dose activity, negative = inhibition, actives largely listed as inhibitors. 2.1% of 270,000 active. AID 1460; note: nearly all actives have a fitted effect of over 55% in size
Target sequence (P10636 561-689 P618L limits assumed): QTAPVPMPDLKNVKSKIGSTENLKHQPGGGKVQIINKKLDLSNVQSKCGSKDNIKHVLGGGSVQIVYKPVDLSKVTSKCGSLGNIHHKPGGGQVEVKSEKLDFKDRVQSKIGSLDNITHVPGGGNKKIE
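Heparin-induced fibrillization of the P301L-mutant K18 repeat-domain fragment of human tau was followed by ThT binding in quantitative high-throughput format.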
Sfp inh = inhibitors of Bacillus subtilis Sfp phosphopantetheinyl transferase. Potency, µM, for inactives: largest response in the series, negative = inhibition, hits mostly inhibitors. AID 1490. 3.5% of 310,000 active. Q9F4F7. Biochemical Sfp PPTase activity, qHTS;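 note: the enzyme is Sfp with the accession as filed and its product quenches rhodamine fluorescence; 0% = enzyme reaction without inhibitor and -100% = no enzyme wells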
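Compounds were incubated with enzyme (final 15 nM) for 15 min at room temperature before substrate addition started the reaction. Fluorescence at 525 nm excitation, 598 nm emission was recorded immediately and after 30 minutes.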
Tau fluor cs = counter-screen for tau fibril formation inhibitors. tau K18 P301L Alexa594 fluorescence, heparin fibrillization. Potency, µM (top dose mostly 57.7 µM), for the others: top-dose activity change, negative = decrease. 0.93% of 280,000 active. AID 1463; note: nearly all actives have a fitted effect of over 55% in size
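Human tau K18 P301L (15 uM unlabeled, 0.24 uM Alexa 594-labeled) in 100 mM sodium acetate pH 7 with 20 uM heparin, 6 hr at 37 C. ThT 30 uM added, 1 hr ambient; Alexa 594 FP and total fluorescence read at 555/632 nm.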
VDR inh = inhibitors of human vitamin D receptor | AID 504847 | VDR-SRC2-3 peptide fluorescence polarization, 2 h | P11473 | Potency, µM, inactives show max response, negative = inhibition, hits mostly inhibitors | 0.93% of 400,000 active
Target sequence (P11473 whole entry, looked up): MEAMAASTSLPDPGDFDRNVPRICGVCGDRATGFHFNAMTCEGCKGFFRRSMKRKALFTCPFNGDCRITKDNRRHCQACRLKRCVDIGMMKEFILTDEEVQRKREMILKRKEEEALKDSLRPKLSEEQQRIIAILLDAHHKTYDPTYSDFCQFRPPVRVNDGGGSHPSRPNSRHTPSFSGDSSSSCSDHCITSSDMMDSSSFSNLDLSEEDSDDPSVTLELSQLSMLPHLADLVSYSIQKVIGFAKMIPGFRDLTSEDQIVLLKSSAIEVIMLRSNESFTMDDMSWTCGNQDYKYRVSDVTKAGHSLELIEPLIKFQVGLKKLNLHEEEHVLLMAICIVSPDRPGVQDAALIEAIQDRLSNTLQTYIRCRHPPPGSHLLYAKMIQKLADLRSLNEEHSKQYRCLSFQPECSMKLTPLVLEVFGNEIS
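Fluorescence polarization assay of small-molecule disruption of VDR binding to coregulator peptide SRC2-3. Compounds and controls pin-transferred, then read after 2 h incubation at ambient room temperature.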
Tau FP inhib = blocks human tau fibril formation measured by polarization | 0.39% of 280,000 active | Potency, µM (highest dose often 57.7 µM), for inactives: top-dose activity, negative = inhibition, hits mostly inhibitors | K18 P301L tau heparin fibrillization, Alexa594 FP, 6 h | P10636; note: nearly all actives have a fitted effect of over 55% in size
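Steps: dispense K18 P301L tau (15 uM plus 0.24 uM Alexa 594 tracer, final) in pH 7 sodium acetate; add compound; add heparin (20 uM final); incubate 6 hr, 37 C; add ThT (30 uM final); after 1 hr ambient, read FP.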
* hit, by the source's call; ? = inconclusive; . = no result shown; [ ] = remark or other dose. Calls come from the whole dose curve; as a rule, active = well fitted curve in the direction sought with a large enough effect; inconclusive = small, poorly fitted or top-dose-only effect, or another doubt; inactive = no such curve, though single readings can be large; an effect the other way counts as inactive or inconclusive. Unless noted, % is set by controls: 0 for no effect and ±100 for the full control effect; potency is the fitted concentration of half-maximal effect.

SMILES | PLK1 PBD inh | Tau fibril ThT | Sfp inh | Tau fluor cs | VDR inh | Tau FP inhib
CCOc1ccccc1CNC(=O)C1CCN(c2nnc(-n3c(C)ccc3C)s2)CC1 | . | ? | . | -18.3% | 7.1% | ?
COc1ccc(-c2ccc(/C=C3/C(=N)N4C(C)=CSC4=NC3=O)o2)c([N+](=O)[O-])c1 | -5.5% | 2.24µM* | 12.8% | ? | -18.8% | -9.9%
O=[N+]([O-])c1cc(C2Nc3cccc4cccc(c34)N2)ccc1Cl | -8.6% | 17.8µM* | ? | 17.8µM*[quencher] | -15.2% | ?
CC(C)(C)c1ccccc1OCCCCCn1ccnc1 | ? | -10.8% | 56.2µM* | 1.6% | 6.8% | 7.2%
CC(=O)c1nn(-c2ccc(OC(F)(F)F)cc2)nc1Nc1ccc(Cl)cc1 | . | -0.2% | . | -1.1% | 6.9% | -9.9%
CCO/C(=C/c1sc2ccc(OC)cc2[n+]1CCCS(=O)(=O)[O-])CC | -20.9% | -8.3% | ? | -4.5% | -28.7% | -13.3%
COc1ccc(CNC(=O)CCS(=O)(=O)c2ccc(Br)cc2)cc1 | ? | . | 5.8% | . | -12.3% | .
COC(=O)CCCn1cc(CN2CC(N3CCCC3)CS2(=O)=O)nn1 (centres undefined) | -3.4% | . | . | . | . | .
c1csc(-c2nn3c(Cn4cnc5ccccc54)nnc3s2)c1 | 21.2µM* | -9.7% | -85.2% | 3.8% | -37.5% | 0.6%
O=C(NCc1n[nH]c(=S)n1-c1ccc(Cl)c(Cl)c1)c1cccs1 | -23.6% | 0.4% | 89.1µM* | -2.8% | -1.2% | -0.6%
O=C(Nc1ccccn1)c1cccs1 | 3.36µM* | 10.9% | -2.9% | 0.6% | -11.7% | -4.1%
Cc1ccc(C(=O)N/C(=C\c2ccc(-c3ccccc3[N+](=O)[O-])o2)C(=O)NCCCN2CCOCC2)cc1 | 26.7µM* | . | ? | . | ? | .
O=C(O)c1ccccc1N=Nc1ccc(O)cc1 | 29.9µM* | . | . | . | ? | .
COc1ccc(N2CCN(C(=O)C(=O)c3cn(CC(=O)N4CCCC4)c4ccccc34)CC2)cc1 | -4.7% | . | . | . | . | .
Cc1cc(Nc2cccc(Cl)c2)nc2ccc(NC(=O)Cc3c(F)cccc3Cl)cc12 | . | ? | . | 7.94µM*[quencher] | 11.7% | -13.0%
Nc1cc(-c2ccc(Cl)cc2)nn1S(=O)(=O)c1cccc2nsnc12 | -1.6% | ? | 12.9% | 17.8µM*[quencher] | -2.7% | 9.6%
COc1ccccc1CNC(=O)c1ccc2c(c1)N(Cc1cc(C)ccc1C)C(=O)c1ccccc1S2 | . | 3.9% | . | -4.3% | -1.0% | -11.4%
COc1cccc(-c2cncnc2NCc2ccccc2)c1 | . | ? | -7.0% | -4.9% | 4.2% | 1.4%
Oc1ccc(/C=N/N2CCN(C3c4ccccc4-c4ccccc43)CC2)cc1O | -4.5% | ? | 56.2µM* | 12.6µM*[quencher] | -0.9% | ?
COc1cccc(NC(=O)NNS(=O)(=O)c2ccc(OC)cc2OC)c1 | -1.4% | . | 9.8% | . | 6.6% | .
Cc1ccc(Sc2c(C)[nH]n(C(C)(C)C)c2=O)cc1 | -12.5% | 0.7% | 14.6% | 2.9% | -1.5% | 2.5%
c1ccc(CN=C2NN=C(c3cc4ccccc4o3)CS2)cc1 | 2.2% | ? | -7.4% | -18.0% | 9.3% | -3.4%
O=C(CSC(=S)N1CCOCC1)Nc1nc(=O)c2ccccc2s1 | . | -14.8% | 79.4µM* | -1.9% | . | ?
COc1cccc(-n2sc3c(c2=S)-c2cc(OC)ccc2NC3(C)C)c1 | 1.7% | -19.1% | 26.1% | 12.6µM*[quencher] | -8.7% | 12.3%
O=C(CCNC(=O)N1CC(=O)Nc2ccccc21)NCc1ccccc1 | 3.8% | . | . | . | . | .
SMILES | PLK1 PBD inh | Tau fibril ThT | Sfp inh | Tau fluor cs | VDR inh | Tau FP inhib
COc1ccccc1Cn1c(SCC(=O)C(C)(C)C)nc2ccccc2c1=O | . | 9.8% | . | -18.0% | 16.9% | ?
Cc1ccc(C(=O)Nc2nc(=O)[nH]s2)cc1 | -11.6% | -3.6% | 18.9% | 0.8% | 20.4% | -2.9%
CC(C)c1ccc2[nH]c(O)c(N=NC(=O)c3cccc(S(=O)(=O)Nc4ccccc4Cl)c3)c2c1 | -19.2% | 5.4% | -7.6% | -0.6% | 3.9% | -2.7%
O=C(CCCCn1c(=O)c2ccccc2n(Cc2ccccc2Cl)c1=O)NCc1ccc2c(c1)OCO2 | . | 2.4% | . | -1.1% | 24.3% | -1.3%
O=C(Cc1cccc(F)c1)N1CCOCC1 | 21.2µM* | . | . | . | -10.0% | .
COc1cccc(/C=C2/C(=O)NN(c3ccc(F)cc3)C2=O)c1 | 5.32µM* | . | ? | . | 44.7µM* | .
CC1CCN(c2ccc3c(c2)S(=O)(=O)c2cccc(C(=O)NCc4ccc(F)cc4)c2C3=O)CC1 | 84.4µM* | . | . | . | -13.6% | .
CC(C)(C)NCC(O)COc1nsnc1N1CCOCC1 (centres undefined) | . | -0.8% | . | -4.6% | . | -3.2%
O=C(c1ccc(S(=O)(=O)Cc2cc(F)ccc2F)c([N+](=O)[O-])c1)N1CCCC1 | 10.6µM* | ? | -8.5% | ? | ? | -8.5%
Nc1cc(-c2ccc(Br)cc2)nn1S(=O)(=O)c1cccc2nsnc12 | 4.8% | ? | 8.5% | 12.6µM*[quencher] | 14.8% | 0.0%
CCCCNc1nc(C)nc2c1nc(-c1ccccc1)n2CC(C)(C)CN(C)C | . | -0.7% | 2.3% | 1.5% | . | 13.5%
Cc1cnc(-c2nc3ccccc3n2C(C(=O)NC(C)(C)C)c2ccccc2)cn1 (centres undefined) | -13.3% | . | . | . | . | .
COc1ccccc1-c1nc2s/c(=C\c3cccs3)c(=O)n2n1 | -29.9% | ? | -11.5% | -0.8% | -14.8% | 5.6%
Cc1ccc(-c2cccc(NC(=O)C3C4C=CC(C4)C3C(=O)O)c2)o1 (centres undefined) | ? | -12.7% | 35.5µM* | -4.2% | -7.9% | 8.7%
C=CCOc1ccc(CNc2ccc3[nH]c(=O)[nH]c3c2)cc1OCC | -10.7% | -0.4% | 12.8% | 6.8% | 1.3% | 13.5%
O=C(CSc1nc(-c2ccccc2)ns1)N1CCOCC1 | 21.2µM* | -6.0% | 39.8µM* | -14.8% | -24.7% | 0.3%
CCOC(=O)C(CC(=O)Nc1nc(C(C)=O)c(C)s1)C(C)c1ccccc1 (centres undefined) | -13.6% | . | -12.4% | . | 5.1% | .
Cc1c(/C=N/NC(=O)CNc2ccccc2)c2ccccn2c1C(=O)c1ccncc1 | -6.1% | 14.1µM* | 18.9% | ? | 10.5% | ?
COCCNC(=O)C1(C)CCCN(CC(=O)c2ccc(OC)cc2)C1 (centres undefined) | -8.8% | . | . | . | . | .
O=C(CCCSc1ccccc1)Nc1nc(-c2ccccn2)cs1 | 21.2µM* | ? | -17.1% | ? | ? | -4.3%
OCCn1c(-c2ccc(F)cc2)csc1=Nc1ccccc1 | -1.5% | -16.1% | -8.1% | -20.7% | -28.8% | 11.2%
